This is an account of results in PubChem BioAssay AID2629 (Broad Institute, 2010).

SMILES strings stand for the structures. Among all 320,000 compounds or so, about 1,900 (0.59%) were called active. The full list was thinned out, with actives kept by preference. Values without a mark were called inactive. Cut-off read from the data, not from the text of the source: active = inhibition mostly above about 10% (no sharp cut-off); inactive = mostly below about 6.7%.

The target of the assay is Protein LANA1 (Human herpesvirus 8 type P (isolate GK18)) (UniProt Q9QR71). The assay is described as follows: blockers of LANA interaction with H2A/H2B – biochemical, FP readout, HTS, primary screen (AID 2629). As to conditions: cell-free LANA-H2A/H2B peptide, fluorescence polarization, active compounds read high, concentration not given here.
Chain of Protein LANA1 (Human herpesvirus 8 type P (isolate GK18)) (Q9QR71 whole entry, looked up): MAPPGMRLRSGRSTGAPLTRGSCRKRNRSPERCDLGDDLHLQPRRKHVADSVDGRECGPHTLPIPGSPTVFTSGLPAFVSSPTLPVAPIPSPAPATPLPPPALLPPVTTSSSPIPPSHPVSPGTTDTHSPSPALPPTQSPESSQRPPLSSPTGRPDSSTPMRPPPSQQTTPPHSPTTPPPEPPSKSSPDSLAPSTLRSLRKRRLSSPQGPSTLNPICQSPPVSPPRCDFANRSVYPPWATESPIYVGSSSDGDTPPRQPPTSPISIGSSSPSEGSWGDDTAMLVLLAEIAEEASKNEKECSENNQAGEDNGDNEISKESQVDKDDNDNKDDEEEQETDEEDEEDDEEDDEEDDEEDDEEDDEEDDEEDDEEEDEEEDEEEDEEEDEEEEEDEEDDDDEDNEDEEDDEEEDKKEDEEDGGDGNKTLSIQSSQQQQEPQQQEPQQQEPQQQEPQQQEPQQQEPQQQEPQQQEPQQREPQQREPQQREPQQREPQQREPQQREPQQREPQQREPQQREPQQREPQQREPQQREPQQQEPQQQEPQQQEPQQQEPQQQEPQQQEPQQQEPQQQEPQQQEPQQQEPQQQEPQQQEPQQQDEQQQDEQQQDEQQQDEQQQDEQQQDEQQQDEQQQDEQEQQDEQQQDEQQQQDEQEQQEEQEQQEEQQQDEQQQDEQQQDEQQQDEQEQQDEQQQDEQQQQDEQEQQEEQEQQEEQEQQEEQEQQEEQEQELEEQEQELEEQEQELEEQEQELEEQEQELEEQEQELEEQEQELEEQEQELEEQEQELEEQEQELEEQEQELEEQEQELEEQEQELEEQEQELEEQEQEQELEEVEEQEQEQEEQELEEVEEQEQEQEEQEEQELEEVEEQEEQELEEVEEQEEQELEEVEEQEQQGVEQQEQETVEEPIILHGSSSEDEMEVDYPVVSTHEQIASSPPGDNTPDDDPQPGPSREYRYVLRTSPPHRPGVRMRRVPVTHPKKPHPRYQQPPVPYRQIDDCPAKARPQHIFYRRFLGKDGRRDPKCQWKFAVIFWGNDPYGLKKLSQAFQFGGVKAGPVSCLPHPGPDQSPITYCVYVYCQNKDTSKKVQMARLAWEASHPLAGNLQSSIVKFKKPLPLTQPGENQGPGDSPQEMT
On to `CCN(CC(=O)NCc1cccs1)C(=O)/C=C/c1ccc(C)cc1`, for which the inhibition was -0.65%.

On to `CCCCN(C)CCCNC(=O)c1cc(-c2cccs2)nc2ccccc12`, for which the inhibition is -1.81%.

Regarding `O=C(CSc1nnc(-c2ccccc2O)o1)NC1CCCCC1`, the inhibition is 3.2%.

For `CC(C)Cn1c(N)c(C(=O)COC(=O)C2CCCN2C(=O)c2cccs2)c(=O)n(C)c1=O` (centres undefined), the inhibition was 18.2% (active).

On to `CCOc1ccc2nc(N(CCCN(C)C)C(=O)c3ccc(C(=O)c4ccccc4)cc3)sc2c1`, for which the inhibition was 2.47%.

For the molecule `CCC1=Nc2cc(C(=O)NCCCN3CCOCC3)ccc2Sc2ccc(Br)cc21`, the inhibition is 3.58%.

On to `NNC(=O)C1CC(O)CN1S(=O)(=O)c1ccc(Cl)cc1` (centres undefined), for which the inhibition is 18% (active).

With `CC1Cc2ccccc2N1C(=O)CSc1nnc(C2CC2)n1C` (centres undefined), the inhibition was 5.57%.

For `CN(Cc1ccc(CNC[C@H]2O[C@@H](n3cnc4c(N)ncnc43)[C@H](O)[C@@H]2O)o1)S(C)(=O)=O`, the inhibition is 1.32%.

For `CC1Cc2ccccc2N1C(=O)CSc1nnc(-c2ccc(S(=O)(=O)N3CCCC3)cc2)n1C` (centres undefined), the inhibition was 14.5% (active).

Consider `Oc1ccccc1CNc1ncc(Br)cc1Br`, for which the inhibition was -2.38%.

For the molecule `CCCCN(C(=O)c1ccc(S(=O)(=O)N2CCOCC2)cc1)C1CCS(=O)(=O)C1` (centres undefined), the inhibition was 3.61%.

`COc1ccc(CNC(=O)C2CCC(CNc3c(N4CCOCC4)c(=O)c3=O)CC2)cc1` (centres undefined): the inhibition is -0.686%.

`NC(=O)CN1CCCC1c1ccc2c(c1)OCCO2` (centres undefined): the inhibition is 2.74%.

On to `COc1ccc(OC)c(NC(=O)CSc2nc(N)c(-c3ccccc3)c(=O)[nH]2)c1`, for which the inhibition is 4.91%.

For the molecule `Cc1cc(C)cc(C(=O)NC(CC(N)=O)c2ccc(N3CCC(N4CCCCC4)CC3)c([N+](=O)[O-])c2)c1` (centres undefined), the inhibition is -1.95%.

On to `CCCCCCCCCCOC(=O)Cn1c(COc2cccc(OC)c2)[n+](C)c2ccccc21`, for which the inhibition was 6.12%.

`Oc1ccc2ccc3cccc[n+]3c2c1`: the inhibition is 94.4% (active).

Take `Cc1cc(=O)n2nc(N3CCCC(C(=O)N4CCN(C)CC4)C3)sc2n1` (centres undefined): the inhibition was 0.763%.

Turning to `COc1ccc(NC(=O)CSc2nc(N)c(-c3ccccc3)c(=O)[nH]2)cc1`, the inhibition is 12.1% (active).

On to `COc1ccc([C@H]2[C@H](C(C)=O)N3N=Cc4ccccc4C3C23C(=O)OC(C)(C)OC3=O)cc1` (some centres undefined), for which the inhibition was 0.0257%.

As to `COc1cc(C(=O)OC(C)C(=O)NCC2CCCCC2)cc(NC(=O)c2ccco2)c1OC` (centres undefined), the inhibition is 1.94%.

As to `O=C(Nc1ccccn1)C1CCN(S(=O)(=O)c2ccccc2)CC1`, the inhibition is -0.314%.

Turning to `CC(C)(C)n1c(=O)[nH]c2c(c1=O)CCC2`, the inhibition is 23.6% (active).

Turning to `Cc1cccc(NS(=O)(=O)c2ccc(C)c(C(=O)NCC(c3ccccc3)N(C)C)c2)c1` (centres undefined), the inhibition was 70.5% (active).

For `COc1ccc(OC)c(C(=O)c2coc3ccc(O)c(CN4CCOCC4)c23)c1`, the inhibition was -2.58%.

As for `O=C(/C=C/Nc1ccccc1)c1cnc(-c2ccccc2)s1`, the inhibition is 0.792%.

In the case of `C[N+](C)(C)CCNC(=O)c1cc[n+](Cc2ccccc2)c(/C=N/O)c1`, the inhibition was -2.86%.

In the case of `O=C(Nc1nnc(-c2ccccc2)o1)c1cc(-c2cccs2)nc2ccccc12`, the inhibition was 14.9% (active).

For `COC(=O)[C@@H](Cc1ccccc1)NC(=O)NCCc1ccccc1`, the inhibition was -0.105%.

As to `O=C(CNC(=O)c1ccc(-c2ccccc2)cc1)OCc1ccc(Cl)cc1`, the inhibition is -3.98%.

For `C[C@H](CO)N1C[C@H](C)[C@H](CN(C)C(=O)Nc2ccc(C(F)(F)F)cc2)Oc2c(NC(=O)c3ccncc3)cccc2C1=O`, the inhibition was 0.195%.

Consider `Cc1nnc(SCc2ccc(C(=O)c3ccc(Cl)cc3)o2)n1-c1ccccc1`, for which the inhibition was -1.68%.

As for `CCOc1ccc(CCNC(=O)Nc2ccccc2)cc1OCC`, the inhibition was -1.38%.

Consider `COc1ccc(/C=C/C(=O)c2cc(Br)ccc(=O)c2O)cc1`, for which the inhibition is 182% (active).

Regarding `Cc1cccc(N2CC(C)Cn3c2nc2c3c(=O)n(CC(=O)OCc3ccccc3)c(=O)n2C)c1` (centres undefined), the inhibition is 0.536%.

`O=C(/C=C/c1ccc([N+](=O)[O-])cc1)NCCSCc1ccco1`: the inhibition was 5.42%.

In the case of `CC(=O)n1cc([C@@H]2C=C(C(=O)N3CCN(Cc4ccc5c(c4)OCO5)CC3)O[C@H](OCc3ccc(CO)cc3)C2)c2ccccc21`, the inhibition was 1.33%.

As for `COc1cc(CNCc2ccc(OC)c3ccccc23)cc(OC)c1OC`, the inhibition is -2.97%.

As for `Oc1ccc(-c2onc3ccc(Cl)cc23)cc1`, the inhibition was 3.12%.

On to `CC(=O)c1ccc(S(=O)(=O)NC2CC(=O)N(c3ccc4c(c3)OCCO4)C2)cc1` (centres undefined), for which the inhibition was -5.02%.

With `COc1ccc(CNc2nc3c(c(=O)[nH]c(=O)n3C)n2Cc2ccccc2)cc1`, the inhibition is 1.42%.

Take `COc1ccc(-c2nc(N)sc2C2(O)C(=O)Nc3c(Br)cc(F)cc32)cc1OC` (centres undefined): the inhibition was -10.7%.

As to `Cc1ccc(S(=O)(=O)N2CCN(C(=O)c3ccccc3-c3nc4ccccc4s3)CC2)c(C)c1`, the inhibition is 5.83%.

For the molecule `O=C(CN1C(=O)NC2(CCCC2)C1=O)Nc1cc(C(F)(F)F)ccc1N1CCOCC1`, the inhibition is -2.08%.

`Cc1cc(N2C(=O)c3ccc(C(=O)NCc4ccccc4)cc3C2=O)no1`: the inhibition is 0.191%.

In the case of `COc1cc(N2C(=O)c3ccccc3C2=O)c(Cl)cc1C(=O)OCC(=O)N1CCOCC1`, the inhibition was 2.7%.

Regarding `CCCn1nc(Oc2nc(NC(C)C)nc(N(C)C)n2)ccc1=O`, the inhibition is -2.39%.

In the case of `CCOC(=O)c1[nH]c2ccc(OC)cc2c1NC(=O)CCN1CCN(Cc2ccccc2)CC1`, the inhibition was 38.6% (active).

As for `O=C(COC(=O)c1n[nH]c2ccccc12)Nc1ccccc1Br`, the inhibition was -3.41%.

As for `CCOC(=O)c1c(C)nc2c(c1C)c(=O)oc1ccccc12`, the inhibition is 1.54%.

Turning to `CCn1cc(C(=O)NCCCN2CCCCCC2)c(=O)c2cc(S(=O)(=O)N3CCc4ccccc4C3)ccc21`, the inhibition was 1.1%.

`COc1ccc(NC(=O)C2CCCN(S(=O)(=O)c3cccc4cccnc34)C2)cc1OC` (centres undefined): the inhibition is 2.61%.

In the case of `CCOC(=O)N1CCN(CCC(=O)Nc2cc(OC)ccc2OC)CC1`, the inhibition was -0.496%.

`N/C(=N\c1nc2ccccc2o1)NC(=O)C(Cc1ccccc1)N1C(=O)c2ccccc2C1=O` (centres undefined): the inhibition was -0.102%.

Regarding `COc1cc(NC(=O)c2ccccc2)c(OC)cc1NC(=O)Cc1ccccc1`, the inhibition was -1.39%.

As to `C=CCSc1nc2c(c(=O)[nH]c(=O)n2C)n1Cc1ccccc1`, the inhibition is -0.531%.

On to `C[C@H](CO)N1C[C@H](C)[C@@H](CN(C)S(=O)(=O)c2ccc(F)cc2)Oc2c(NC(=O)Nc3ccccc3)cccc2C1=O`, for which the inhibition is 14.5% (active).

In the case of `O=C(NCc1cccs1)C1CCN(S(=O)(=O)c2ccc3c(c2)OCCO3)CC1`, the inhibition was -3.5%.

For `Cc1ccc2c(c1)C(c1ccccc1)N(C(=O)c1ccc(F)cc1)CC(=O)N2` (centres undefined), the inhibition was -6.68%.

With `N#CC1=C(SCc2ccccc2)NC(=O)C(C#N)C12CCCC2` (centres undefined), the inhibition is 15% (active).

As to `O=C(CP(=O)(c1ccccc1)c1ccccc1)N1CCOCC1`, the inhibition is 14.6% (active).

Take `CC(C)c1ccc(Nc2nnc(SCC(=O)c3nnc(-c4ccccc4)o3)s2)cc1`: the inhibition was -16.3%.

On to `CCOc1ccc(CCNC(=O)COC(=O)C2CCN(c3ccc(C(F)(F)F)cn3)CC2)cc1OCC`, for which the inhibition is 2.54%.

On to `COc1ccc(C2=CC(c3cccc(OC)c3)n3nnnc3N2)cc1` (centres undefined), for which the inhibition is -1.03%.

`CC(C)C(=O)Nc1ccc2c(c1)oc1ccccc12`: the inhibition was 0.3%.

As to `COc1ccc(F)cc1C(=O)C1CCCN(C(=O)CCc2ccccn2)C1` (centres undefined), the inhibition was -0.521%.

Consider `CN(C(=O)c1cc2c(=O)n3ccccc3nc2s1)C1CCCCC1`, for which the inhibition was -5.4%.

Take `CCCN(CCC)CC(O)COc1ccccc1C(=O)Nc1ccccc1` (centres undefined): the inhibition is -2.37%.

Consider `Cc1cccn2c(CN(C)C3CCCc4ccccc43)c(C(=O)N3CCOCC3)nc12` (centres undefined), for which the inhibition is 3.32%.

`Oc1ccc(N2CCN(C(=S)NCc3ccccc3)CC2)cc1`: the inhibition is -0.124%.

Consider `CN(C)C(=O)Cn1c(=O)n(S(=O)(=O)c2ccccc2)c2ccccc21`, for which the inhibition was 14% (active).

With `COc1ccc([N+](=O)[O-])cc1NC(=O)C(C)OC(=O)C1c2ccccc2Oc2ccccc21` (centres undefined), the inhibition was 4.81%.

`O=S(=O)(NC1CC1)c1ccc2c3c(cccc13)CC2`: the inhibition is -8.67%.

For `Cc1cccn2c(=O)c3cc(C(=O)NC4CCCCC4)sc3nc12`, the inhibition is 32.6% (active).

Take `COC(=O)C1=C(C(=O)OC)C2(OC1c1ccc(Br)cc1)C(=O)c1ccccc1C2=O` (centres undefined): the inhibition is 3.44%.

As to `CC1(C)CC(=O)C(C2c3ccccc3S(=O)(=O)c3ccccc32)C(=O)C1`, the inhibition was -4.3%.

As for `COc1ccc(C(=O)/C=C/c2cccnc2)c(OC)c1`, the inhibition was 0.568%.

With `CC1Cc2cc(/C(O)=C3\C(=O)C(=O)N(CCN4CCOCC4)C3c3ccccc3F)ccc2O1` (centres undefined), the inhibition is -0.116%.

For `CC(CO)(CO)NC(=O)c1ccc(=O)[nH]n1`, the inhibition was 3.9%.

In the case of `COc1ccccc1CNC(=O)C1CCCN(S(=O)(=O)c2cccc3cccnc23)C1` (centres undefined), the inhibition was 138% (active).

With `COc1ccc(S(=O)(=O)N2CCOCC2)cc1NC(=O)CSc1nnc(NC2CC2)s1`, the inhibition is -4.5%.

For `O=S(=O)(Nc1cc(S(=O)(=O)N2CCOCC2)ccc1N1CCCC1)c1cccs1`, the inhibition is -1.3%.

As to `O=C(OCC(=O)N1CCOCC1)c1ccc2ccccc2c1`, the inhibition is -0.101%.

Take `CCCCN=C1N/C(=C\c2ccco2)C(=O)N1c1ccccc1`: the inhibition is -4.75%.

With `CC(OC(=O)c1ccc2noc(-c3ccccc3)c2c1)C(N)=O` (centres undefined), the inhibition was -5.93%.

Turning to `Cc1noc(C)c1NC(=O)Nc1ccc2c(c1)C(=O)N([C@H](C)CO)C[C@H](C)[C@@H](CN(C)S(=O)(=O)c1cn(C)cn1)O2`, the inhibition is 546% [above what the read-out allows, likely interference] (active).

For `Cc1c(C(C)CCCO)oc(=O)c2c1Oc1c(C)c(C(C)C[C@@H](C)O)oc(=O)c1C2` (some centres undefined), the inhibition was -3.56%.

For the molecule `O=C(CN1C(=O)CCC1=O)Nc1ccc(S(=O)(=O)N2CCOCC2)cc1`, the inhibition is 1.75%.
